ChEMBL document CHEMBL1961873, “Compounds: GSK PKIS; Assays: Nanosyn kinase panel” (2012)

Assays:
[1] = biological target: Sphingosine kinase 1 (Homo sapiens) (UniProt Q9NYA1); conditions: at 1 µM;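 note: mean SPHK1 inhibition value reported from the GSK PKIS kinase panel screen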
[2] = biological target: T1, Sphingosine kinase 2 (Homo sapiens) (UniProt Q9NRA0); conditions: at 0.1 µM
T1 sequence (whole entry): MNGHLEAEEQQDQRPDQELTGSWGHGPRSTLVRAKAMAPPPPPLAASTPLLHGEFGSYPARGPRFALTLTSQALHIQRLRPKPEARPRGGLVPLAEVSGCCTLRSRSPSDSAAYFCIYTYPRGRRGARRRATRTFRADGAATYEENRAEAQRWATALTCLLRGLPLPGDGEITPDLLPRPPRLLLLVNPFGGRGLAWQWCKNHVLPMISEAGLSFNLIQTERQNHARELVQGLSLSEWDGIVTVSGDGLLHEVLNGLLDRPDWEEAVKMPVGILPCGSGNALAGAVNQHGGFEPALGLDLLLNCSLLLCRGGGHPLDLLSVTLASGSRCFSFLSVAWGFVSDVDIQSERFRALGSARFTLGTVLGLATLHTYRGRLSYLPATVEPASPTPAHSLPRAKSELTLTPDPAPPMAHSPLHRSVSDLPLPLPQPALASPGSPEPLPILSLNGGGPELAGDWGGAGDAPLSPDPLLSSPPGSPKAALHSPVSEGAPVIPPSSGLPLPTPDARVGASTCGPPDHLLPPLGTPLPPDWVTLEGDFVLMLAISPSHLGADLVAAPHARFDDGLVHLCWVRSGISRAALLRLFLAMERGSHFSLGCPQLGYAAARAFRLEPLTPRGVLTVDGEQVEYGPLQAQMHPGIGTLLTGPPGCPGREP

[3] = biological target: T1, Sphingosine kinase 2 (Homo sapiens); conditions: at 1 µM
[4] = biological target: Casein kinase II subunit alpha (Homo sapiens) (UniProt P68400); conditions: at 0.1 µM
[5] = biological target: Casein kinase II subunit alpha (Homo sapiens) (UniProt P68400); conditions: at 1 µM
[6] = biological target: T2, Inhibitor of nuclear factor kappa-B kinase subunit alpha (Homo sapiens) (UniProt O15111); conditions: at 0.1 µM
T2 sequence (whole entry): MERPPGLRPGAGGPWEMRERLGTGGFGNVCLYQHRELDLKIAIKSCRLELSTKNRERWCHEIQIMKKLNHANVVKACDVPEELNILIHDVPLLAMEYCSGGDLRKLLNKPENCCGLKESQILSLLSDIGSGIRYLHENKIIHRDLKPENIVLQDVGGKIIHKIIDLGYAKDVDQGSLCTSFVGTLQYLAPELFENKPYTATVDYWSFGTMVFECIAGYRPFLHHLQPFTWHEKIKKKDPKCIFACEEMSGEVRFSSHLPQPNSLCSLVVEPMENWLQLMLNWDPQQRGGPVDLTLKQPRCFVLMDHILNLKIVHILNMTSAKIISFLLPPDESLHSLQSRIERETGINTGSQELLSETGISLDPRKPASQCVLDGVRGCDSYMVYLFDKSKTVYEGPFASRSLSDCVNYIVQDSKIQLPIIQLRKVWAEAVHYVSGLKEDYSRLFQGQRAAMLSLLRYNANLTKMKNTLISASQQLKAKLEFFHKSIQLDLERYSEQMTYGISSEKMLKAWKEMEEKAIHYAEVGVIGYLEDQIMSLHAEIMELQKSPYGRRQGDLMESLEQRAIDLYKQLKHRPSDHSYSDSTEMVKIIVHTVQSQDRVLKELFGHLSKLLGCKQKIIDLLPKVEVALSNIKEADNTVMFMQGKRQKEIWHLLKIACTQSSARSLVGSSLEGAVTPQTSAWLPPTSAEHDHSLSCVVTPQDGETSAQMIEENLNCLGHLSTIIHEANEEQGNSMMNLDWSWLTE

[7] = biological target: T2, Inhibitor of nuclear factor kappa-B kinase subunit alpha (Homo sapiens); conditions: at 1 µM
[8] = biological target: T3, Inhibitor of nuclear factor kappa-B kinase subunit beta (Homo sapiens) (UniProt O14920); conditions: at 0.1 µM
T3 sequence (whole entry): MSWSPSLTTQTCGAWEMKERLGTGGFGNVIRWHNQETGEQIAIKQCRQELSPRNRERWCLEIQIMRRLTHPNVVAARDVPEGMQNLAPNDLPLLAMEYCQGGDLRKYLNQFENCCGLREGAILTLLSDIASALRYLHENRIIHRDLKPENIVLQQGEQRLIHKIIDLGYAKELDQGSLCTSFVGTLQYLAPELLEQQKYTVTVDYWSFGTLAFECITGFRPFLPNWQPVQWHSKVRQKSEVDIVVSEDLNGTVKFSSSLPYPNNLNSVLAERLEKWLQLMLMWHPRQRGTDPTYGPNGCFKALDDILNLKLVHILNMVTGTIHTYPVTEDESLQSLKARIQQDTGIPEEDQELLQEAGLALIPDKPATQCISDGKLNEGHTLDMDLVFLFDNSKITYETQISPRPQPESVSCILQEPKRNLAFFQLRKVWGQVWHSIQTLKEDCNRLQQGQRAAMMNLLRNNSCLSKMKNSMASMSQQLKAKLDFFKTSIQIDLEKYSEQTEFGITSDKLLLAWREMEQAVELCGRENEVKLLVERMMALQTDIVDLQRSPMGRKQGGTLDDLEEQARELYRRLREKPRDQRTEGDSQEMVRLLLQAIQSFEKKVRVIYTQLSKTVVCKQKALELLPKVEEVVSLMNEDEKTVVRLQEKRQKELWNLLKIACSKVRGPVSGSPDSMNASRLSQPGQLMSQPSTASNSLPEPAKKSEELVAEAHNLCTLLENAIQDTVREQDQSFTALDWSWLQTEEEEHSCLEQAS

[9] = biological target: T3, Inhibitor of nuclear factor kappa-B kinase subunit beta (Homo sapiens); conditions: at 1 µM
[10] = biological target: T4, Inhibitor of nuclear factor kappa-B kinase subunit epsilon (Homo sapiens) (UniProt Q14164); conditions: at 0.1 µM
T4 sequence (whole entry): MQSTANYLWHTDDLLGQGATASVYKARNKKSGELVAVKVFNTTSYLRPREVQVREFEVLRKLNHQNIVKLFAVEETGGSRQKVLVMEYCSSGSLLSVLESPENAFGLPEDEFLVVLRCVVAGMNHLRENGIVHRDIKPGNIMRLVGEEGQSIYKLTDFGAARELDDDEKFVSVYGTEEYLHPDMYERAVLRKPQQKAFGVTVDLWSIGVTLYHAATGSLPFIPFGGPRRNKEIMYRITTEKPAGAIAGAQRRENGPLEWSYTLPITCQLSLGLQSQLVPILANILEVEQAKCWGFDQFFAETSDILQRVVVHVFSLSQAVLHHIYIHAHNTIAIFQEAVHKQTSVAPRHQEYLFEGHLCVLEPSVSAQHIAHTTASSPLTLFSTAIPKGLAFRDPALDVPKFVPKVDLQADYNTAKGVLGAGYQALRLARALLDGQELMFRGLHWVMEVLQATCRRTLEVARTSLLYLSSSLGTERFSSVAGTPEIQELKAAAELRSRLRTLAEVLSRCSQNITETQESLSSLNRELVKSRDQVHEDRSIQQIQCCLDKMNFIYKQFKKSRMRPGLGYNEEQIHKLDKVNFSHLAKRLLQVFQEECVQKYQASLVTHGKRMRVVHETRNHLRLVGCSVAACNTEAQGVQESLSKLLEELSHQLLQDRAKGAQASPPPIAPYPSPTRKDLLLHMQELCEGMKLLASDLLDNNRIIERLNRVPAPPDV

[11] = biological target: T4, Inhibitor of nuclear factor kappa-B kinase subunit epsilon (Homo sapiens); conditions: at 1 µM
[12] = biological target: T5, Serine/threonine-protein kinase Nek1 (Homo sapiens) (UniProt Q96PY6); conditions: at 0.1 µM
T5 sequence (whole entry): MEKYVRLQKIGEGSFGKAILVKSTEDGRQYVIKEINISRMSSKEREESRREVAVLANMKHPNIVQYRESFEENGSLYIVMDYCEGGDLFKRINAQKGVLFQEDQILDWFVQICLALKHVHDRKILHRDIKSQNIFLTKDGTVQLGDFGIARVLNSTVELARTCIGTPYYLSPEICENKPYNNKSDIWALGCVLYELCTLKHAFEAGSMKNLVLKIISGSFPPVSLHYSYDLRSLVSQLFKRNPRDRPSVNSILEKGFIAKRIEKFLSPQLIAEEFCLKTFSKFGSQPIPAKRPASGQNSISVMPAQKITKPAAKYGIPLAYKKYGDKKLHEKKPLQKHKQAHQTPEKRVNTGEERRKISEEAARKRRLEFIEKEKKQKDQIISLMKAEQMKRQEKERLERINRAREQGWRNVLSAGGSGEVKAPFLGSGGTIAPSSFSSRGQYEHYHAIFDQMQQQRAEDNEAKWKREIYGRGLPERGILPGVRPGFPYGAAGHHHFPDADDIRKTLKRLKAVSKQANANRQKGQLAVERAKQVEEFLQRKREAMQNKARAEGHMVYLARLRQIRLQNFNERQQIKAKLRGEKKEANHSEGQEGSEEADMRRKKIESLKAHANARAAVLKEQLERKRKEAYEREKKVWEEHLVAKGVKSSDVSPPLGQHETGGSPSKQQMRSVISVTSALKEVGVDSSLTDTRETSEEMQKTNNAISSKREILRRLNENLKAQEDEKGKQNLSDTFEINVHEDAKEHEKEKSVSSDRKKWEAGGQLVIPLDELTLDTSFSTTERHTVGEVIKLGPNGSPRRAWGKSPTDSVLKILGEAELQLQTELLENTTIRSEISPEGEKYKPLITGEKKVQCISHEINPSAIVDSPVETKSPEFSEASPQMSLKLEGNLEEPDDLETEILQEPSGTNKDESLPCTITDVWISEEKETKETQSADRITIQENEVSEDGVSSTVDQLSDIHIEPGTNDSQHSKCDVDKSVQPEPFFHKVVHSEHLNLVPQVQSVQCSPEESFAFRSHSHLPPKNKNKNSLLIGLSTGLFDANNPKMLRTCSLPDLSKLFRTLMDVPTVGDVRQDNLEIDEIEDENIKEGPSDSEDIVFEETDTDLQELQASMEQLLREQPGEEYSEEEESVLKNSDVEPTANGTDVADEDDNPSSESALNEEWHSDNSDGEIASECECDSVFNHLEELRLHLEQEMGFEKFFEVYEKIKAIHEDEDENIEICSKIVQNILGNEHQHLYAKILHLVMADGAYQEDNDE

[13] = biological target: T5, Serine/threonine-protein kinase Nek1 (Homo sapiens); conditions: at 1 µM
[14] = biological target: T6, Serine/threonine-protein kinase Nek2 (Homo sapiens) (UniProt P51955); conditions: at 0.1 µM
T6 sequence (whole entry): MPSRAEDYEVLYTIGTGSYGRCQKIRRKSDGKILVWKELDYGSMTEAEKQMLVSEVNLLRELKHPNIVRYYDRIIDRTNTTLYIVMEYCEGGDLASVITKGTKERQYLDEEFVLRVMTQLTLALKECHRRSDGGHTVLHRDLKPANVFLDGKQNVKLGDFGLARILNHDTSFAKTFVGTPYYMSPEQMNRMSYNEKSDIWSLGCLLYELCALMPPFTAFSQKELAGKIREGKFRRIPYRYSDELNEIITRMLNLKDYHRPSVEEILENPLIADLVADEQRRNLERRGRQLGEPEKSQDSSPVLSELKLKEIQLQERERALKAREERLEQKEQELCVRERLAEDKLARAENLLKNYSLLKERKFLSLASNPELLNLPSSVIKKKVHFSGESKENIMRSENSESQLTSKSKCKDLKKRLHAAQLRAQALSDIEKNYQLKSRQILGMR

[15] = biological target: T6, Serine/threonine-protein kinase Nek2 (Homo sapiens); conditions: at 1 µM
[16] = biological target: Serine/threonine-protein kinase Nek6 (Homo sapiens) (UniProt Q9HC98); conditions: at 0.1 µM
[17] = biological target: Serine/threonine-protein kinase Nek6 (Homo sapiens) (UniProt Q9HC98); conditions: at 1 µM
[18] = biological target: Serine/threonine-protein kinase Nek7 (Homo sapiens) (UniProt Q8TDX7); conditions: at 0.1 µM
[19] = biological target: Serine/threonine-protein kinase Nek7 (Homo sapiens) (UniProt Q8TDX7); conditions: at 1 µM
[20] = biological target: T7, Serine/threonine-protein kinase Nek9 (Homo sapiens) (UniProt Q8TD19); conditions: at 0.1 µM;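 note: reported value is the mean percent inhibition of NEK9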
T7 sequence (whole entry): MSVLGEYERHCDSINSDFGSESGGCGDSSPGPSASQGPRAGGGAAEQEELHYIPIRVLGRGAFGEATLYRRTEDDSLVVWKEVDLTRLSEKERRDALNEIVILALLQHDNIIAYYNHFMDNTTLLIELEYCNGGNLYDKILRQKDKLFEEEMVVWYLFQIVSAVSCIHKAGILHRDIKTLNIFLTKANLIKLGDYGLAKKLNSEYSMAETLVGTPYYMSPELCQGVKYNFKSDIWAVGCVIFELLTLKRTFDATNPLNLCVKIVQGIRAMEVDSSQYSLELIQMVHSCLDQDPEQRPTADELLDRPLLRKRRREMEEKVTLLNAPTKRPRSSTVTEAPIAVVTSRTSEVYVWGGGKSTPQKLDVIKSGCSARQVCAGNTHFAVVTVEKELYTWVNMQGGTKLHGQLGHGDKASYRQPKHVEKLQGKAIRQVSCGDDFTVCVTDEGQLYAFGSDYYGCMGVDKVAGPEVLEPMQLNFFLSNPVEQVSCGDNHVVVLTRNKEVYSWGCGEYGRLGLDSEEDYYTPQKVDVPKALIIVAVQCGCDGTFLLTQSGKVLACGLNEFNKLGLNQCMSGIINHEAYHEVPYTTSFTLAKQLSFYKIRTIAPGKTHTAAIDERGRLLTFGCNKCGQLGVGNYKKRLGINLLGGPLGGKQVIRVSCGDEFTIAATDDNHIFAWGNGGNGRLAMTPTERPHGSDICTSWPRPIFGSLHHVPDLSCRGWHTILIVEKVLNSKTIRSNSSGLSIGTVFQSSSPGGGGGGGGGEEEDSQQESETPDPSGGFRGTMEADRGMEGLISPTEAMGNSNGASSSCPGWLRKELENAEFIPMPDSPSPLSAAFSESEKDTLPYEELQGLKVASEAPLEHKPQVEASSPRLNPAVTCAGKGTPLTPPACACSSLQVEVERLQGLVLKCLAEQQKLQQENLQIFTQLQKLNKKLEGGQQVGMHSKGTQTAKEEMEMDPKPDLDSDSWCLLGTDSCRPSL

Sequence of Serine/threonine-protein kinase Nek6 (Homo sapiens) (Q9HC98 whole entry): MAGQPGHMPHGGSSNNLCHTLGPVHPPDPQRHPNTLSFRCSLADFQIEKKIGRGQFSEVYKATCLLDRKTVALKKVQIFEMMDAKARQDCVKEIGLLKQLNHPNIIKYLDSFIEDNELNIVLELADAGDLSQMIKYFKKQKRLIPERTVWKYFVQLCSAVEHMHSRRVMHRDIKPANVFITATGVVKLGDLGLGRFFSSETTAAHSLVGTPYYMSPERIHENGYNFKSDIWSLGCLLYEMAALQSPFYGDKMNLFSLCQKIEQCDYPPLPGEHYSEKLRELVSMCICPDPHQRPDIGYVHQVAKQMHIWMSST
Sequence of Serine/threonine-protein kinase Nek7 (Homo sapiens) (Q8TDX7 whole entry, looked up): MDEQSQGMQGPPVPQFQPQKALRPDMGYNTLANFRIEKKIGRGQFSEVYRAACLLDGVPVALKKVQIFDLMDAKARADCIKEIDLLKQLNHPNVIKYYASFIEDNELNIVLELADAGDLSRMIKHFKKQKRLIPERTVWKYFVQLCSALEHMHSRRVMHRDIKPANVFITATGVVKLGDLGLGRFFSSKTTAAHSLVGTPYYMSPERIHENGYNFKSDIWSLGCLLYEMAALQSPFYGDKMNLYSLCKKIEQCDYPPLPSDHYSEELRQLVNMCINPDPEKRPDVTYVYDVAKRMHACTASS
Sequence of Casein kinase II subunit alpha (Homo sapiens) (P68400 whole entry, looked up): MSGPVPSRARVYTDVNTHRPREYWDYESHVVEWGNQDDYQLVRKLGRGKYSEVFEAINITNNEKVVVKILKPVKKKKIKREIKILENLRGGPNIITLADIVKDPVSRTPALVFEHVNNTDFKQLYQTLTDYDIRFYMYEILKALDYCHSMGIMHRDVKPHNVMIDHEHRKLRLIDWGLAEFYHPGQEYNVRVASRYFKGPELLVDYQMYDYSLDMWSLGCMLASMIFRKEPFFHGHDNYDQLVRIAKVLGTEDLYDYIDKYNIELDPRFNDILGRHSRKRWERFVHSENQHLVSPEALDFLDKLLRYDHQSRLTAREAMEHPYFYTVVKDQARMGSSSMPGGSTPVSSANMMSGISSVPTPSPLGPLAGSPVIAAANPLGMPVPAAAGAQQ
Sequence of Sphingosine kinase 1 (Homo sapiens) (Q9NYA1 whole entry): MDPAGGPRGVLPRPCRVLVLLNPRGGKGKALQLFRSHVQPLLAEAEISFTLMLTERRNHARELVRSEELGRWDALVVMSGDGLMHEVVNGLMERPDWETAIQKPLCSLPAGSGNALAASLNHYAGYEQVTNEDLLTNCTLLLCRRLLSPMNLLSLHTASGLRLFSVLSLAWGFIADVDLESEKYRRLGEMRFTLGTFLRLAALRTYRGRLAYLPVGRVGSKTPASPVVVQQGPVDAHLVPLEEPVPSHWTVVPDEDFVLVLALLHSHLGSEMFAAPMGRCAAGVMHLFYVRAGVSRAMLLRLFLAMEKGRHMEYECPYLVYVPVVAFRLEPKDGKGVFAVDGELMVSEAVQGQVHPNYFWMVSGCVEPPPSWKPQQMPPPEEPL

Row | Structure (SMILES) | inhibition [1] [%] | inhibition [2] [%] | inhibition [3] [%] | inhibition [4] [%] | inhibition [5] [%] | inhibition [6] [%] | inhibition [7] [%] | inhibition [8] [%] | inhibition [9] [%] | inhibition [10] [%] | inhibition [11] [%] | inhibition [12] [%] | inhibition [13] [%] | inhibition [14] [%] | inhibition [15] [%] | inhibition [16] [%] | inhibition [17] [%] | inhibition [18] [%] | inhibition [19] [%] | inhibition [20] [%]
1 | O=C(Nc1n[nH]c2nc(-c3ccc(O)cc3)c(Br)cc12)C1CC1 | -0.49 | -0.76 | -0.74 | 3.43 | 5.84 | 8.51 | 12.4 | 6.98 | 9.61 | 8.95 | 12.2 | 3.52 | 11.2 | 6.4 | 9 | 3.51 | 15.2 | 13.2 | 46.3 | 13.9
2 | COc1cc(Nc2ncc3c(C)nc(-c4cccc(Oc5ccccc5)c4)n3n2)cc(OC)c1OC | -0.76 | 0.82 | 0 | 0.59 | 12.7 | 2.21 | -5.5 | 1.1 | 0.16 | 2.97 | 21.3 | 2.64 | 11.3 | 7.11 | 31.6 | 2.7 | -0.99 | 4.1 | 1.98 | 29
